NadD inh – inhibitors of S. aureus NadD, primary screen, biochemical, colorimetric, uHTS; purified NadD enzyme, colorimetric absorbance read-out; inhibition, % at 20 µM; 360,000 compounds, 0.78% hits; AID 602399, 2012; in the data active = inhibition above about 26%
FAS-TE inh – FAS thioesterase domain inhibitors, primary screen, biochemical, fluorescence intensity, uHTS; Fatty acid synthase (Homo sapiens), P49327; recombinant FAS-TE, OMFH fluorogenic substrate, fluorescence endpoint; inhibition, % at 15 µM; 360,000 compounds, 0.67% hits;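 active = compounds whose normalised, plate-corrected inhibition of enzyme fluorescence in the single-dose primary screen is 50% or more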
NR3A LBD binder – binders of NR3A ligand-binding domain, primary screen, biophysical, differential scanning fluorimetry, uHTS | Glutamate receptor ionotropic, NMDA 3A (GRIN3A) ligand-binding domain | NR3A LBD differential scanning fluorimetry, Tm shift; 0% = protein alone, 100% = glycine-bound protein | Tm shift relative to glycine control, % at 25 µM | 340,000 compounds, 2.5% hits;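 active = melting temperature shift of at least 10% of the positive control shift, at one fixed dose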
rCAG RNA binder – binders of r(CAG) RNA repeats, primary screen, biochemical, fluorescence | 370,000 compounds, 1.3% hits | r(CAG) RNA repeat, TO-PRO-1 dye displacement fluorescence | inhibition, % at 3 µM;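 active = inhibition above the plate cutoff, the mean of all test compounds on that plate plus 3 SD, cut at about 35% in these data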;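 note: higher means more dye released from RNA so lower well fluorescence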
FAS-TE conf – FAS thioesterase domain inhibitors, confirmation, biochemical, fluorescence intensity, single concentration; inhibition, % at 15 µM; recombinant FAS-TE, OMFH fluorogenic substrate; AID 624325, 2012; 2,300 compounds, 45% hits; shares compounds with FAS-TE inh;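 active = compounds inhibiting the enzyme by at least 50% at 15 µM in any one of the replicates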
NadD inh conf – inhibitors of S. aureus NadD, confirmation, biochemical, colorimetric, single concentration; shares compounds with NadD inh; purified S. aureus NadD, colorimetric enzyme assay; inhibition, % at 20 µM; 2,000 compounds, 13% hits; in the data active = inhibition mostly above about 42%, no sharp cut-off; inactive = mostly below about 42%
rCAG bind conf – small molecules binding CAG repeat RNA – biochemical, fluorescence, confirmation; shares compounds with rCAG RNA binder; r(CAG) RNA repeat, TO-PRO-1 dye displacement fluorescence; AID 652065, 2013; inhibition, % at 3 µM; 4,300 compounds, 70% hits;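 active = inhibition above a per-plate cutoff, the mean inhibition of sample wells plus 3 SD, cut at about 35% in these data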;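 note: loss of TO-PRO-1 fluorescence as compound displaces dye from 1x1 AA loop RNA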
DNA CAG counter – displacement of TO-PRO-1 from CAG DNA duplex, counter-screen for rCAG RNA repeat binder project, biochemical, fluorescence, TO-PRO-1 dye, d(CAG) DNA oligo; shares compounds with rCAG RNA binder; d(CAG) DNA oligo TO-PRO-1 dye displacement; inhibition, % at 3 µM; 4,300 compounds, 94% hits; AID 652068, 2013;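 active = inhibition above its plate's cutoff, the mean test-well inhibition plus 3 SD, cut at about 4.8% in these data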;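 note: hits displace the dye from DNA and so lower well fluorescence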
A number is an active result; n = inactive; x = not tested or not shown. The list is not random: actives were taken first. Their share in the collection is about 4.3%.

SMILES | NadD inh | FAS-TE inh | NR3A LBD binder | rCAG RNA binder | FAS-TE conf | NadD inh conf | others
S=c1[nH]nc(-c2cc(-c3ccccc3)n[nH]2)n1/N=C/c1ccc(Cl)cc1 | 26 | n | n | n | x | n
O=C(COc1ncnc2c(Cl)cc(Cl)cc12)Nc1cc([N+](=O)[O-])ccc1Cl | n | 52 | 14 | 68 | n | x | rCAG bind conf=n;DNA CAG counter=9.4
CCc1c(-c2cccc(Br)c2)ncn1CCc1ccccc1OC | x | x | x | n | x | x
O=C1C2(CCC13COC(c1ccc(O)cc1)OC3)COC(c1ccc(O)cc1)OC2 (stereo unspecified) | n | n | n | n | x | x
COc1ccc(-c2nn(-c3ccccc3)cc2/C=N/NC(=O)c2cccc(S(=O)(=O)Nc3ccccc3OC)c2)cc1 | 45 | 54 | n | n | n | n
Cc1ccc2c(c1)C(CS(=O)(=O)NCc1ccc(F)cc1)NC2 (stereo unspecified) | x | x | x | n | x | x
CC1=CC2=NC(=O)/C(=C\c3cc(C)n(-c4ccccc4F)c3C)C(=N)N2O1 | n | n | n | n | x | x
CC(C)(C)c1ccc(C(=O)N/C(=C\c2cccc([N+](=O)[O-])c2)C(=O)Nc2cccc(C(=O)O)c2)cc1 | 31 | 83 | n | 84 | 88 | n | rCAG bind conf=75;DNA CAG counter=44
CCCC(=O)OC[C@H]1CN(C2CCCC2)S(=O)(=O)c2c(Oc3ccccc3)cccc2O1 | x | x | x | n | x | x
CCCCCCCCCCCCN1[C@@H](CC(=O)O)c2cc(F)ccc2S1(=O)=O | n | 59 | n | 76 | 75 | x | rCAG bind conf=68;DNA CAG counter=24
O=C(O)/C(=C/c1ccc(Cl)c([N+](=O)[O-])c1)c1ccc(S(=O)(=O)N2CCCCC2)s1 | n | 56 | n | 89 | 53 | x | rCAG bind conf=77;DNA CAG counter=40
Cc1cccc(NC(=O)CN2C(=O)CCSc3ccccc32)c1C | x | x | x | n | x | x
Cc1csc(N(C(=O)c2cccc(S(=O)(=O)N3CCCC3)c2)c2ccccc2)n1 | n | n | n | n | x | x
NC(=NCCc1c[nH]c2ccccc12)NC(=O)OCc1ccccc1 | x | x | x | n | x | x
COc1ccc(C2=C(C=Nc3c(C)n(C)n(-c4ccccc4)c3=O)C(c3ccccc3C)c3ccccc3O2)cc1OC (stereo unspecified) | 34 | 84 | n | n | n | n
O=C(NC1CCCCN(Cc2ccc(Cl)cc2)C1=O)c1cc(-c2ccccc2)no1 (stereo unspecified) | x | x | x | n | x | x
CC(=O)CC[C@H]1CC[C@]2(CCCN(C(=O)C3CCCC3)C2)O1 | x | x | x | n | x | x
COc1cc(-c2ccc(Nc3ccccc3C(=O)O)c(OC)c2)ccc1Nc1ccccc1C(=O)O | 50 | 71 | 38 | 93 | 73 | n | rCAG bind conf=86;DNA CAG counter=59
Cc1ccccc1CN1CCCCC(NC(=O)Nc2cccc([N+](=O)[O-])c2)C1=O (stereo unspecified) | x | x | x | n | x | x
O=[N+]([O-])c1ccc(/C=N/Nc2nc(N3CCCC3)nc(N3CCCC3)n2)o1 | n | n | n | n | x | x
O=C1NC(=S)SC1=Cc1ccccc1Cl | n | n | n | n | x | x
CCN(CC)C(=O)CC[C@@H]1CC[C@]2(CCCN(Cc3ccc(Cl)cc3)C2)O1 | x | x | x | n | x | x
COc1ccc2c(c1)C(=O)N1[C@H]3c4cc(Br)ccc4OC[C@@H]3[C@H](c3ccccc3)[C@]1(C)C(=O)N2 | 30 | 78 | n | x | 41 | n
O=C(OCCN1CCN(C2CN(Cc3cn(Cc4cccc(F)c4)nn3)S(=O)(=O)C2)CC1)c1cc2ccccc2o1 (stereo unspecified) | x | x | x | n | x | x
O[C@H](COc1ccc(F)cc1)CN1CCC(C(O)(c2ccccc2)c2ccccc2)CC1 | x | x | x | n | x | x
SMILES | NadD inh | FAS-TE inh | NR3A LBD binder | rCAG RNA binder | FAS-TE conf | NadD inh conf | others
O=C1NC(=S)S/C1=C\c1cc2ccccc2nc1N1CCCCC1 | n | 69 | n | 37 | 51 | x | rCAG bind conf=87;DNA CAG counter=61
O=C(NC(Nc1ncc(S(=O)(=O)c2ccc([N+](=O)[O-])cc2)s1)(C(F)(F)F)C(F)(F)F)c1ccc(Cl)cc1 | n | 61 | n | 46 | 44 | x | rCAG bind conf=52;DNA CAG counter=14
COc1cc(C2c3c(c(C)c(C)oc3=O)Oc3c(C)c(C)oc(=O)c32)ccc1OS(=O)(=O)c1ccc(C)cc1 | 32 | 84 | n | n | n | n
COC(=O)/C(C#N)=C/c1c[nH]c2ccccc12 | n | n | n | n | x | x
O=C(O)CN1C(=O)/C(=C\c2cccc(OCc3ccc(Cl)cc3Cl)c2)SC1=S | 30 | 59 | n | 79 | n | x | rCAG bind conf=85;DNA CAG counter=58
O=C(CCc1ccccc1)Nc1ccncc1 | n | n | n | n | x | x
COc1ccc(C2=NN(C(=O)CSc3nc(=O)n4cccc(C)c4n3)C(c3ccc(C)cc3)C2)cc1 (stereo unspecified) | 36 | 90 | n | n | n | n
O=[N+]([O-])c1c(Nc2ccccc2O)cc(Cl)c2nonc12 | n | 65 | n | 41 | 53 | x | rCAG bind conf=n;DNA CAG counter=9.7
O=C(N/N=C/c1ccccn1)c1[nH]c2ccc([N+](=O)[O-])cc2c1-c1ccccc1 | 67 | n | n | n | x | n
Cc1ccc(C2C(/C=C3/SC(=S)NC3=O)=C(c3cccs3)Oc3ccccc32)cc1 (stereo unspecified) | 60 | 64 | n | 80 | n | x | rCAG bind conf=83;DNA CAG counter=51
CC(C)N1C(=O)S/C(=C\c2ccc(-c3ccc(Cl)c(C(=O)O)c3)o2)C1=O | n | 69 | n | 51 | 75 | x | rCAG bind conf=47;DNA CAG counter=16
O=C(N/N=C/c1ccncc1)c1cc2ccccc2o1 | n | n | n | n | x | x

Screening results deposited in PubChem BioAssay by several laboratories.
